The values that follow come from PubChem BioAssay AID1430 (University of Pittsburgh Molecular Library Screening Center, 2008).

In all, about 220,000 compounds went through this assay and about 240 (0.11%) were called active. Shown is part of a subset that was picked to be rich in actives. A number with no mark means an inactive call.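 Rule for the calls: active = inhibition of 50% or more in the single-dose primary screen; inactive = inhibition below 50%.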

This assay concerns hexokinase 1 [Trypanosoma brucei]. Kind of assay: TbHK1 enzyme activity blockers – biochemical, G6PDH-coupled NADH absorbance, MLSCN library, primary screen (AID 1430). The settings on record: recombinant TbHK1, G6PDH-coupled NADH A340; at 10 µM; hits give high values.
Regarding `CC(=O)c1ccc(S(=O)(=O)Nc2ccc(C(=O)NCC(c3ccccc3)N(C)C)cc2)cc1` (stereo not drawn), the inhibition is -5.8%. Under `C/C(=N/NC(=O)CSc1ccccn1)c1ccc([N+](=O)[O-])cc1` stands -9.77%; under `Cc1ccccc1NC(=S)N(CCCN1CCOCC1)Cc1cccs1`, 25.4%. Under `Cc1ccc(/C=C/C(=O)Nc2ccc([N+](=O)[O-])c(NC(=O)/C=C/c3ccc(C)o3)c2)o1` stands -13.6%; under `O=C(CCN1C(=O)C2C3C=CC(C3)C2C1=O)Nc1ccccc1F` (stereo not drawn), -3.82%; under `Nc1nnc(SCC(=O)NC2CCCc3ccccc32)s1` (stereo not drawn), -14.9%. Under `O=C(OCC(=O)N1CCOCC1)c1ccc(N2CCOCC2)c([N+](=O)[O-])c1` stands -6.48%; under `CC(C)[C@H](NC(=O)c1ccc(F)cc1)C(=O)OCC(=O)NC(=O)c1cccn1C`, -0.221%; under `O=S(=O)(NCc1ccco1)c1cnc(Cl)c(Cl)c1`, 8.75%.

For the molecule `C#CCOCCOCCOCCNc1nc(N2CCN(C(=O)[C@H](CCC(=O)O)n3cc(C(N)CO)nn3)CC2)nc(N2CCN(C(=O)[C@H](Cc3ccc(O)cc3)n3cc(C(N)[C@H](C)CC)nn3)CC2)n1` (stereo partly drawn), the inhibition was -6.04%. On to `O=C(c1ccc2ccccc2n1)N1CCN(c2ccccc2Cl)CC1`, for which the inhibition is -6.88%. Regarding `CCN(C(=O)CN1CCN(Cc2ccccc2)CC1)c1c(N)n(Cc2ccccc2)c(=O)[nH]c1=O`, the inhibition was 4.79%. Under `COCCNC(=S)N/N=C/c1c(C)[nH]c2ccccc12` stands -58.6%; under `C=CCn1c(COc2ccc(F)cc2)nnc1SCC(=O)Nc1cccc(S(N)(=O)=O)c1`, -3.84%; under `CC1Cc2ccccc2N1C1=CC(=O)CC(C)(C)C1` (stereo not drawn), -58.2%. To `CC(O)c1nc2c(c(=O)n(C)c(=O)n2C)n1C` (stereo not drawn) belongs -12.1%; to `O=C(CN1C(=O)C2C3C=CC(C3)C2C1=O)NCC1COc2ccccc2O1` (stereo not drawn), -4.57%; to `COc1cccc(CC2(CO)CCCN(Cc3nc(-c4cccs4)oc3C)C2)c1` (stereo not drawn), 6.9%. `O=C(CCc1[nH]c2ccccc2c1Sc1ccccc1)N(CCO)CCO`: the inhibition is 19.8%.

As for `CCOC(=O)/C(=N\Nc1ccccc1Cl)N(C)C1CCS(=O)(=O)C1` (stereo not drawn), the inhibition is -29.3%. To `Cc1ccc(C)c(Cn2nnc3c(=O)[nH]c(C(=O)Nc4ccc(F)cc4)nc32)c1` belongs 1.66%. To `O=C(COC(=O)[C@H](Cc1ccccc1)NC(=O)c1cccs1)Nc1cc(F)ccc1F` belongs 6.99%.

Turning to `NC(=O)c1ccccc1N=Cc1ccc2ccccc2c1`, the inhibition was 27.1%. Under `Cc1cc(C)c2nc(SCC(=O)N(C)C3CCS(=O)(=O)C3)cc(C)c2c1` (stereo not drawn) stands -5.97%. With `OCCCNC(c1ccccc1)c1ccc(O)cc1` (stereo not drawn), the inhibition was 0.734%.

Consider `O=C(/C=C\c1ccc2c(c1)OCO2)NC1(C(=O)Nc2ccc3c(c2)OCCO3)CCCCC1`, for which the inhibition is -15.6%. Consider `C/C(=N/NC(=O)c1cc(Cl)ccc1O)C12CC3CC(CC(C3)C1)C2`, for which the inhibition was -5.54%. With `CCOC(=O)c1cccnc1NC(=O)c1ccncc1`, the inhibition was -3.95%. With `COc1ccc(CCNC(=O)CN(c2ccccc2)S(C)(=O)=O)cc1`, the inhibition is 2.74%. To `CC1(C)CC(=O)C=C(NCCCNC2CCCCC2)C1` belongs 58.6% (active). As to `CC12C(=O)N(c3ccccc3)C(=O)C1C(c1ccccc1)N1CCCN12` (stereo not drawn), the inhibition is -4.21%. To `COc1ccc(/C=N/NS(=O)(=O)c2ccc(NC(C)=O)cc2)cc1` belongs -17.4%; to `CCC(C)Cn1c(O)cc2nn(-c3nc4ccccc4s3)c(=O)c-2c1C` (stereo not drawn), -9.68%. To `Cc1csc(=Nc2ccccc2)n1CCO` belongs -4.03%.

As to `CCOC(=O)C1CCN(C(=O)C2(NC(=O)Nc3cccc(F)c3)CCCCC2)CC1`, the inhibition was -1.28%. To `CCNC(=O)CC1C(=O)N(c2ccc(F)cc2)C(=O)N1Cc1cccs1` (stereo not drawn) belongs -6.58%; to `CCOC(=O)C1(c2ccccc2)NC(c2ccc(N(C)C)cc2)C2C(=O)N(C)C(=O)C21` (stereo not drawn), -3.65%. Turning to `CCc1ccc(NC2Nc3cc(C)nn3S2)cc1` (stereo not drawn), the inhibition is -2.97%.

In the case of `Cc1ccc(CNC(=O)CC2Sc3ccccc3NC2=O)cc1` (stereo not drawn), the inhibition was -3.22%. To `COc1ccc(C(C(=O)NC(C)(C)C)N(C(=O)Cn2nnc3ccccc32)c2ccc(C(C)=O)cc2)cc1O` (stereo not drawn) belongs -2.52%; to `Cc1ccc(S(=O)(=O)N(C)C)cc1NC(=O)/C=C/c1cccs1`, 5.08%; to `CCOC(=O)C1(Cc2ccc(Cl)cc2)CCN(C(=O)C2=NNC(=O)CC2)CC1`, -7.3%. Under `Cc1cc(C)n2nc(C(=O)N(C)C(c3ccccc3)c3ccccc3)nc2n1` stands 1.27%; under `COc1ccccc1NC(=O)C1CCCN(c2cc(C)nc3ncnn23)C1` (stereo not drawn), -1.1%; under `CC1(C)CC(=O)C=C(NCCCN2CCCC2=O)C1`, 0.498%.

As to `CC(=O)NC(Cc1ccc(F)c(F)c1)C(=O)NC1CCN(c2nnnn2-c2ccccc2)CC1` (stereo not drawn), the inhibition is -4.26%. Under `COc1ccc(C(=O)NNc2cc(C)nc(NNC(=O)c3ccc(OC)cc3)n2)cc1` stands -5.16%. Under `O=C(Nc1ccc(N2C(=O)c3cccc4cccc(c34)C2=O)cc1)c1ccc(N2CCCCC2)c([N+](=O)[O-])c1` stands -9.23%; under `Cc1nnsc1S(=O)(=O)Cc1ccccc1Cl`, 5.71%. To `COC(=O)C1CCN(C(=O)c2cc(=O)[nH]c3ccccc23)CC1` belongs -8.77%; to `COCCNc1cc(NCCOC)c([N+](=O)[O-])cc1[N+](=O)[O-]`, -26.9%; to `OC(CN1C2=NCCCN2c2ccccc21)c1ccc(Br)cc1` (stereo not drawn), -1.72%.

Regarding `O=C1CC(c2cccc(Cl)c2)CC(O)=C1C=Nc1ccccc1` (stereo not drawn), the inhibition was -3.36%.

By inhibition is commonly meant the change of the read-out against control, counted positive when it falls.
